Screens deposited in PubChem by several laboratories.
MCL1-BIM inh = MCL1-BIM-BH3 interaction inhibition (human); Q07820; GST-MCL1 / FITC-Bim-BH3 fluorescence polarization; inhibition, % at 10.9 µM; 320,000 tested, 0.68% active;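 active means inhibition above the mean inhibition of all tested compounds plus 3 SD, set per campaign, cut at about 40% in these data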;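 further: 0% = DMSO wells and 100% = unlabeled Bim-BH3 peptide control; higher means more loss of mP so more displacement of Bim peptide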
Target sequence (Q07820 whole entry, looked up): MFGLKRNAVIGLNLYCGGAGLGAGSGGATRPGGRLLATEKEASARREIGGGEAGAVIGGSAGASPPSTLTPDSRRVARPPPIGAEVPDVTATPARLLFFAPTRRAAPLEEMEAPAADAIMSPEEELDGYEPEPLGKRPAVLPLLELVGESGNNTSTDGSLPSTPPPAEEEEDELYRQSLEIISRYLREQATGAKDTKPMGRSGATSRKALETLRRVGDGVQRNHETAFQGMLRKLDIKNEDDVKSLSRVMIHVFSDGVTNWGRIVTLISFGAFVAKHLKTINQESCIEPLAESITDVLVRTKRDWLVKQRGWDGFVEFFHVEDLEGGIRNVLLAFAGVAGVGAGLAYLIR
Bcl-xL primary = blocks human Bcl-xL binding to Bim BH3 peptide. Q07817. GST-Bcl-xL / FITC-Bim BH3 peptide fluorescence polarization. inhibition, % at 10.9 µM. 320,000 tested, 0.7% active;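 active means inhibition above the mean of all tested compounds plus 3 SD, cutoff set per campaign, cut at about 30% in these data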;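 further: 0% = DMSO wells and 100% = unlabeled Bim-BH3 peptide competitor; inhibitors lower millipolarization by displacing the labeled peptide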
Target sequence (Q07817 whole entry, looked up): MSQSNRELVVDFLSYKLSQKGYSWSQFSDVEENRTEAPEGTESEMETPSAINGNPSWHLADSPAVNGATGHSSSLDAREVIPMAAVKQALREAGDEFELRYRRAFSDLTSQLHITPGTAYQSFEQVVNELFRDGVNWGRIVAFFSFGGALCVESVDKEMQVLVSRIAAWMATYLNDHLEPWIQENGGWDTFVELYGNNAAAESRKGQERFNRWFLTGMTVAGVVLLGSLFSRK
Mcl1 Bid PPI = disrupts binding of human Mcl-1 to Bid peptide; Q07820; TR-FRET Mcl-1/Bid-Dy647 peptide binding, 1536-well; inhibition, % at 21.7 µM; 220,000 tested, 0.97% active;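 active means compounds that cut the binding signal by more than half at the single screening dose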;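 further: His-tagged Mcl-1 with europium anti-His antibody binding Bid BH3 peptide; 0% = Mcl-1 plus peptide wells and 100% = peptide-only wells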
Bim-Mcl-1 = inhibitors of Bim-Mcl-1 interaction, human | Bead-based flow cytometry, Bim peptide-Mcl-1 binding | Q07820 | inhibition, % at 10 µM | 190,000 tested, 0.1% active; in the data active means inhibition above about 40%;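 further: 0% = no compound tracer wells and 100% = peptide blocker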
Mcl1 Noxa PPI = Mcl-1/Noxa interaction inhibition. 220,000 tested, 1.5% active. Q07820. inhibition, % at 21.7 µM. AID 1022. TR-FRET Mcl-1/Noxa peptide binding, 2 h;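 active means compounds that cut the protein-peptide binding signal by more than 50% relative to plate controls in a single-dose test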;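 further: His-tagged Mcl-1 with rhodamine Noxa BH3 peptide and terbium anti-His antibody; 0% = Mcl-1 plus Noxa peptide wells and 100% = peptide-only wells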
GLD-1 TGE inh = GLD-1-TGE RNA interaction inhibition (C. elegans) | purified GLD-1 + fluorescein TGE RNA, fluorescence polarization | inhibition, % at 5.96 µM | 320,000 tested, 0.44% active;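 active means percent inhibition above a per-plate cutoff, the plate mean of test compounds plus 3 SD, cut at about 30% in these data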;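 further: 0% = DMSO wells with GLD-1 and probe and 100% = wells lacking GLD-1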
An asterisk follows results filed as active; · = no result shown. Most compounds without a hit are left out; they make up all but 2.3% or so of the library.

SMILES	MCL1-BIM inh	Bcl-xL primary	Mcl1 Bid PPI	Bim-Mcl-1	Mcl1 Noxa PPI	GLD-1 TGE inh
C=CCOC(=O)/C(=C/c1ccco1)NC(=O)/C=C/c1ccccc1	7	-1	89*	·	-20	2
O=C(NCc1ccccc1)c1sc(=S)n2c1[nH]c(=O)c1ccccc12	15	9	-21	1	52*	12
CN(C(=O)c1ccc(Cl)cc1)C1=CCCCC1CCC#N (stereo not drawn)	2	3	65*	0	2	0
Cn1c(SCC(=O)NCC2CCCO2)nc2c(c1=O)SCC2 (stereo not drawn)	-3	-1	·	·	·	-1
COc1ccc2cc3c(N)nn(C(=O)c4ccc(Cl)c([N+](=O)[O-])c4)c3nc2c1	15	0	54*	8	17	-5
COc1cc2c(-c3ccc(O)cc3)nc3c(c(C)nn3-c3ccccc3)c2cc1OC	-2	3	61*	0	80*	6
O=C(c1ccc2ccccc2c1)N1CCN(c2ccc(O)cc2)CC1	15	12	-41	5	53*	-1
Cc1ccc(/C=C2/C(=O)c3ccc(C(=O)O)cc3C2=O)o1	·	·	-95	0	72*	·
O=C(NNC(=O)c1ccccc1OCc1ccc(F)cc1)c1ccncc1	-1	2	·	·	·	3
CCOC(=O)c1cc(C)[nH]c(=S)c1C#N	8	18	-47	-4	72*	4
COc1ccc(C(=O)Nc2nc3c(s2)Cc2cc(OC)ccc2-3)cc1	11	8	55*	0	86*	5
Cc1noc(C)c1S(=O)(=O)N1CCCC(C(=O)c2cccc(OC(C)C)c2)C1 (stereo not drawn)	7	8	-13	1	2	0
CN(C1CCCCC1)C(CNS(=O)(=O)c1ccc(Cl)cc1)c1ccccc1 (stereo not drawn)	1	6	·	·	·	-2
COc1cc(N=Nc2cccc(S(N)(=O)=O)c2)c2ccccc2c1N	-58	-26	4	·	67*	-120
COc1ccc(C(=O)Nc2cccc(C)c2)cc1S(=O)(=O)N1CCOCC1	0	-1	76*	0	3	-3
Cc1ccc(N(C)S(=O)(=O)c2cc3c(cc2C)NC(=O)CO3)cc1	-5	1	·	·	·	7
CCN(CC(=O)Nc1c(F)cccc1F)C(=O)c1ccc2ccccc2n1	0	3	·	·	·	-6
C=CCN(CC=C)C(=O)CCc1nnc(CCc2c[nH]c3ccccc23)o1	4	7	-81	4	-6	2
CSCc1nc2sc(C(=O)Nc3nc(C)cs3)c(C)c2c(=O)[nH]1	-2	2	-23	0	79*	-14
COCCOC(=O)c1[nH]c2c(c1C)C(=O)CC(c1ccco1)C2 (stereo not drawn)	12	6	-2	-2	52*	8
COc1ccc(N2CCC(CNC(=S)Nc3cc(C)cc(C)c3)C2)cc1 (stereo not drawn)	6	8	-148	·	11	8
CN(C)/C=C1/C=C(c2ccccc2)OC1=O	-7	-4	-9	-2	12	0
CCN1CCN(Cc2c(O)ccc3c2O/C(=C\C=C\c2ccccc2OC)C3=O)CC1	2	39*	-63	-5	-2	-22
CC1(OC(=O)c2cccs2)C(=O)C=C2C=C(c3ccc(C#N)cc3)OC=C2C1=O (stereo not drawn)	3	4	·	·	·	6
COc1ccc(NC(=O)c2nc3nc(C)cc(C(F)F)n3n2)cc1OC	-7	0	-10	-1	5	3
SMILES	MCL1-BIM inh	Bcl-xL primary	Mcl1 Bid PPI	Bim-Mcl-1	Mcl1 Noxa PPI	GLD-1 TGE inh
CN(C)C(=O)CCCCCCCCC(=O)N(C)C	-7	-2	1	·	4	-3
OCCSc1nc(N2CCOCC2)nc(N2CCOCC2)n1	-5	-2	-15	0	5	4
Cc1nc(C)c(C(=O)Nc2nc3c(C)cccc3s2)o1	37	19	-19	0	91*	11
O=C1c2ccccc2C(=O)N1CN(C(=O)COc1ccc(Cl)cc1Cl)c1cccc(F)c1	-3	0	-13	92*	6	-3
Cc1cccc(-n2c(SCC(=O)Nc3nnc(C)s3)nnc2-c2ccoc2C)c1	4	4	67*	-8	-4	5
O=[N+]([O-])c1ccc2nc(SCc3cn4cc(Cl)ccc4n3)[nH]c2c1	-4	-1	31	-2	51*	3
Nc1nonc1-c1nc2ccccc2n1CC(=O)N/N=C/c1ccc(-c2ccccc2C(=O)O)o1	16	17	-15	3	27	0
CCNc1cc2oc(=O)c(CN3CCOCC3)c(C)c2cc1C	29	32*	-14	0	13	22
CC(=O)N1CCCN(Cc2cn(-c3ccc(C)cc3)nc2-c2ccc(F)cc2)CC1	-3	4	56*	14	34	8
COc1ccccc1CN(C)C(=O)COC(=O)c1c(C)noc1C	·	·	·	·	·	0
Cc1ccc(CSc2nnc(SCC(=O)N/N=C/C=C/c3ccco3)s2)cc1	-2	-2	-10	-2	18	6
O=C1CCCN1CCC(=O)N1CCCC(CO)(Cc2ccccc2)C1 (stereo not drawn)	4	1	·	·	·	-1
O=C1NC(=O)N(Cc2ccccc2)C1=O	53*	57*	·	·	·	30
O=C(O)c1cc(S(=O)(=O)N2CC=C(c3ccccc3)CC2)ccc1O	6	2	·	·	·	2
Cc1cccc(N2CCN(S(=O)(=O)c3c(C)[nH]c(C)c3C(=O)N3CCCC3)CC2)c1C	34	29	·	·	·	31*
O=[N+]([O-])c1cc(Cl)c(O)c2ncccc12	·	·	-33	0	70*	·
COc1cc(/C=C2\S/C(=N/S(=O)(=O)Cc3ccccc3)NC2=O)c([N+](=O)[O-])cc1OC	23	28	6	·	11	19
Cc1ccc(S(=O)(=O)NC2=C(N3CCN(c4ccccc4F)CC3)C(=O)c3ccccc3C2=O)cc1	15	20	-17	-2	·	19
COc1ccc(NC(=S)NNc2ccc(S(=O)(=O)Nc3ccccc3C(=O)O)cc2[N+](=O)[O-])cc1	38	24	73*	·	88*	-1
CCN(CC)S(=O)(=O)c1ccc(C(=O)Oc2coc(CSc3nc(C)cc(C)n3)cc2=O)cc1	6	2	-3	1	70*	-6
COc1ccc(-c2csc3nc(-c4cccnc4)nc(Cl)c23)cc1OC	12	6	8	3	58*	-6
Cc1ccc(-n2[nH]c(C)c(C=Nc3ccc(S(=O)(=O)Nc4nccs4)cc3)c2=O)cc1	8	12	-65	1	10	3
Cc1ccc(NC2Sc3ccccc3NC2=O)cc1 (stereo not drawn)	-12	-1	-32	-5	56*	5
Cc1nn(-c2ccccc2)nc1-c1nnc(-c2ccc(C(F)(F)F)cc2)o1	-2	6	-5	·	-3	2
CN1C(=O)/C(=C/c2cn(CC(=O)N3CCCCC3)c3ccccc23)c2ccccc21	-10	-2	-23	-3	97*	6
